Reference: PubChem BioAssay AID652067 (The Scripps Research Institute Molecular Screening Center, 2013)
Screen size: about 370,000 compounds; about 5,400 (1.5%) were called active.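 Rule for the calls: active = activation above the mean of all tested compounds plus 3 SD (cut at about 5.5% in these data); inactive = the rest.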 The list comes from a sample in which actives are over-represented; it also holds similar structures and randomly drawn compounds.

tested on: DAF-12 nuclear receptor (Haemonchus contortus); assay: H. contortus DAF-12 nuclear receptor activators, primary screen, cell-based, luminescence, HEK293, lit1-tk-luc reporter (AID 652067); settings: HEK293 hcDAF-12 lit1-tk-luc reporter, at 6.8 µM, hits give high values, 0% DMSO, 100% Δ7-dafachronic acid;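 note: 100% = response to 3 µM Δ7-dafachronic acid high control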

| SMILES | activation |
| --- | --- |
| Nc1ncnc2c1ncn2C1OC(CO)CC1O (stereo not given) | -1.72% (inactive) |
| Nc1[nH]c(C(=O)c2ccccc2)c(-c2ccc(Cl)cc2Cl)c1C(=O)c1ccccc1 | -1.47% (inactive) |
| COc1ccc(-n2c(SCC(=O)Nc3ccc4cn[nH]c4c3)nnc2-c2cccnc2)cc1 | -1.7% (inactive) |
| C[C@H](CO)N1C[C@H](C)[C@@H](CN(C)C(=O)Nc2ccccc2F)OCc2cn(nn2)CCCC1=O | -0.15% (inactive) |
| Cc1ccc(CN2CCN(Cc3ccccc3-c3ccco3)CC2CCO)o1 (stereo not given) | -0.79% (inactive) |
| Cc1ccsc1C(=O)NC1CCCCC1C (stereo not given) | -1.43% (inactive) |
| Cc1ccc(Cl)cc1NC(=O)C1CCCN(c2cnccn2)C1 (stereo not given) | -1.45% (inactive) |
| Cc1ccc(-n2c(COc3ccccc3)nnc2SCC(=O)Nc2ccc3c(c2)OCCO3)cc1 | -2.77% (inactive) |
| COc1cc(/C=C(\C#N)C(=O)Nc2ccc3ccccc3c2)c([N+](=O)[O-])cc1OC | 5.84% (active) |
| COc1cc(Cl)ccc1OCc1cc(C(=O)N2CC[C@@H]3CCCC[C@H]3C2)no1 | 1.66% (inactive) |
| COC(=O)c1ccc(NC(=S)Nc2cccc(C)n2)cc1 | 1.84% (inactive) |
| C=CCN=C1NC(c2ccccc2)C(C(=O)OC)=C(C)N1Cc1ccc(C(F)(F)F)cc1 (stereo not given) | 0.87% (inactive) |
| Cc1cc(C(=O)NN=C/C=C/c2ccco2)n[nH]1 | -0.38% (inactive) |
| COc1cccc(NC(=O)N(C)C[C@@H]2OCc3cn(nn3)CCCC(=O)N([C@@H](C)CO)C[C@H]2C)c1 | 1.21% (inactive) |
| O=C(Nc1cccc(F)c1)c1coc(=O)c(Br)c1 | 0.1% (inactive) |
| COc1ccc(OC)c(-n2c(=S)[nH]c3cc(C(=O)N4CCCCC4)ccc3c2=O)c1 | -1.94% (inactive) |
| CC1CCCCC1NC(=O)Cn1c(=O)cnc2ccccc21 (stereo not given) | 0.69% (inactive) |
| Cn1c(=NC(=O)c2cnccn2)sc2ccccc21 | 3.28% (inactive) |
| COC(=O)[C@]12C[C@H](CC(=O)NCCCN3CCCC3=O)C(=O)N(CCc3ccc(OC)c(OC)c3)C1=C[C@H](COCc1ccccc1)O[C@@H]2C | -0.83% (inactive) |
| Nc1ncnc2c1ncn2[C@@H]1O[C@H](C(=O)N[C@@H](CCc2ccccc2)C(=O)NCC(=O)N2CCOCC2)[C@@H](O)[C@H]1O | -0.25% (inactive) |
| FC(F)(F)c1nc(-c2ccccc2)ncc1-c1nnnn1-c1ccccc1 | -4.23% (inactive) |
| COc1ccccc1Cc1c(-c2ccc(Cl)cc2)nc2c3ccccc3ccn12 | 2.15% (inactive) |
| Clc1ccc(-n2c(SC/C=C/c3ccccc3)nnc2-c2ccco2)cc1 | -1.47% (inactive) |
| O=C(CSc1nnc(Cc2ccccc2)n1-c1ccccc1)N1CCOCC1 | -0.92% (inactive) |
| Cc1cc(O)c(C(=O)/C=C/c2c(F)c(F)c(F)c(F)c2F)c(=O)o1 | 8.11% (active) |
| O=C(N=C1SC2CS(=O)(=O)CC2N1c1cc(Cl)ccc1Cl)C1CC1 (stereo not given) | -1% (inactive) |
| COc1ccccc1Nc1ncc(C(C)=O)c(C)n1 | -0.49% (inactive) |
| C=CCN=C1NC(c2cccc(C(F)(F)F)c2)C(C(=O)OC)=C(C)N1C (stereo not given) | -0.27% (inactive) |

| SMILES | activation |
| --- | --- |
| COCC(=O)N[C@@H]1C[C@@H]2O[C@@H](CO)CC[C@@H]2O[C@@H]1CCc1ccc(-c2ccccc2)cc1 | -2.01% (inactive) |
| COC(CNC(=O)[C@H](Cc1ccccc1)NC1(C(=O)NC2CCCCC2)CCCCC1)OC | 0.68% (inactive) |
| Cn1c(-c2ccco2)nc2cc3ccccc3cc21 | 17.4% (active) |
| O=C(NCc1ccccc1)[C@H]1CCCN1C(=O)[C@H]1CCCN1C(=O)c1cc(F)cc(F)c1 | 0.44% (inactive) |
| O=C(c1c[nH]c2ccccc12)N1CCC(Oc2cccnc2)CC1 | 1.45% (inactive) |
| COc1ccccc1OCC(=O)OCc1cc(-c2ccco2)on1 | -2.08% (inactive) |
| O=C(Nc1ccccc1)Nc1nc2ccccc2s1 | 15.3% (active) |
| COC(=O)[C@]12C[C@H](CC(=O)N3CCN(C(=O)C4CC4)CC3)C(=O)N(Cc3ccc4c(c3)OCO4)C1=C[C@H](C(C)(C)C)O[C@@H]2C | -0.45% (inactive) |
| CCCCn1c(N)c(N(CCOC)C(=O)c2cccc(S(=O)(=O)N3CCCCC3)c2)c(=O)[nH]c1=O | -0.97% (inactive) |
| CCN(c1ccccc1)S(=O)(=O)c1cc(C(=O)NCc2ccccn2)ccc1C | -0.36% (inactive) |
| CCOC(=O)c1c(NC(=O)C(C)Sc2c[nH]c3ccccc23)sc2c1CCC2 (stereo not given) | 5.61% (active) |
| Cc1nn2c(c1-c1ccccc1)N=C(c1ccco1)CC2c1ccccc1 (stereo not given) | -0.56% (inactive) |
| CCOc1ccc(NC(=O)CCS(=O)(=O)c2ccc3c(c2)CCCN3C(=O)CC)cc1 | -1.11% (inactive) |
| CCOc1ccc(/C(O)=C2\C(=O)C(=O)N(c3ccc(OC)cc3)C2c2ccccc2[N+](=O)[O-])cc1 (stereo not given) | 6.27% (active) |
| O=C(CSc1nc2sc3c(c2c(=O)n1-c1ccccc1)CCCC3)NN=Cc1ccc(OCc2ccccc2)cc1 | -1.69% (inactive) |
| O=c1c2c(nc3cc(-c4cccc(Cl)c4)[nH]n13)CCCC2 | 8.74% (active) |
| CN(C(=O)COC(=O)c1cc(-c2ccco2)nc2ccccc12)C1CCS(=O)(=O)C1 (stereo not given) | 1.58% (inactive) |
| CCn1c(Cc2ccc(OC)cc2)nnc1SCC(=O)Nc1ccc(N2CCOCC2)cc1 | 0.15% (inactive) |
| Oc1ccc(/C=C/c2c(F)cccc2F)c2cccnc12 | -3.66% (inactive) |
| Clc1cccc(-c2nc3nc4ccccc4nc3n2Cc2ccco2)c1 | 7.47% (active) |
| C#CCNC(=O)C[C@H]1C[C@@]2(C(=O)OC)C(=C[C@H](C(C)C)O[C@@H]2C2CC2)N(Cc2ccco2)C1=O | -0.47% (inactive) |
| Cc1cc(NC(=O)COc2ccccc2C#N)no1 | 3.78% (inactive) |
| Fc1ccccc1/C=N/Nc1cc(N2CCCCC2)ncn1 | 5.99% (active) |
| CCN(CC)S(=O)(=O)c1cc(C(=O)Nc2ccccn2)ccc1C | 5.61% (active) |
| COC(=O)c1cc(N2CCNCC2)nc2ccccc12 | 0.41% (inactive) |
| Cc1oc(CC(C)C)c(CN2CCCC2)c1C(=O)O | -1.65% (inactive) |
| Cc1cccc(C)c1NC(=O)C(c1ccc(C(F)(F)F)cc1)n1c(=O)c(-c2ccco2)nc2ccccc21 (stereo not given) | 0.34% (inactive) |
